Laboratory results from PubChem BioAssay (NCATS).
Records with an inconclusive call do not appear. Calls of active or inactive are those of the source. Unless noted, calls follow the shape of the dose curve; as a rule, active = well fitted curve in the direction sought with a large enough effect; inconclusive = small, poorly fitted or top-dose-only effect, or another doubt; inactive = no such curve, though single readings can be large; an effect the other way counts as inactive or inconclusive.

Assays:
[1] = target: Thioredoxin reductase 1, cytoplasmic (Rattus norvegicus) (UniProt O89049); experiment: qHTS Assay for Substrates of Mammalian Selenoprotein Thioredoxin Reductase 1 (TrxR1) (AID 488772);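 also: NADPH fluorescence in the first read after selenite addition and not the 8 min delta; series mostly up to about 57 µM; a drop in NADPH fluorescence below the no-compound background marks a TrxR1 substrate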
Chain of Thioredoxin reductase 1, cytoplasmic (Rattus norvegicus) (O89049 whole entry, looked up): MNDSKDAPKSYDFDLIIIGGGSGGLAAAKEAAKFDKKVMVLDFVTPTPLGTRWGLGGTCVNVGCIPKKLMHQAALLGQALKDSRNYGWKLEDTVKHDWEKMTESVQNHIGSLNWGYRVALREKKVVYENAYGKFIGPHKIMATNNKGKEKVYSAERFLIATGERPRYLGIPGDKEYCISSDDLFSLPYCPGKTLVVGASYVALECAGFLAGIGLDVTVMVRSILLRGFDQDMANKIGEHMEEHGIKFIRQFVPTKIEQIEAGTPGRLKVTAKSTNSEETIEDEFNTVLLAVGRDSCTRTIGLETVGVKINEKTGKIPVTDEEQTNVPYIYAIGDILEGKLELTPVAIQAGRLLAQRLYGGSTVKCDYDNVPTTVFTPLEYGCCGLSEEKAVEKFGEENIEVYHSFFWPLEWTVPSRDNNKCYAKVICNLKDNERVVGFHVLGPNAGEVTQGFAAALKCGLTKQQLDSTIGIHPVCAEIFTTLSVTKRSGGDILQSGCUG
Procedure, shortened: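 Quantitative HTS in Tris-HCl buffer at pH 7.5 with EDTA and Tween-20, using rat TrxR1, 400 uM NADPH and 400 uM selenite (final). A fall in initial NADPH fluorescence relative to background marked substrate behaviour.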

[2] = target: Thioredoxin reductase 1, cytoplasmic (Rattus norvegicus) (UniProt O89049); experiment: qHTS Assay for Inhibitors of Mammalian Selenoprotein Thioredoxin Reductase 1 (TrxR1) (AID 488773); details: Potency: inhibition; also: nearly all actives have a fitted effect of over 40% in size; also: potency is read from the fitted curve at half-maximal effect
Procedure, shortened: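 Steps: enzyme (90 nM) plus NADPH (400 uM final), 5 min at ~22 deg C; compound added, 15 min; selenite (400 uM final) added; fluorescence followed for 8 min. Concentration-response curves derived from the normalized delta values.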

[3] = target: Flap endonuclease 1 (Homo sapiens) (UniProt P39748); experiment: qHTS Validation Assay for the Inhibitors of Human Flap endonuclease 1 (FEN1) (AID 488816)
Procedure, shortened: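 Readings taken at 0 and 15 min after starting the reaction with 50 nM (final) substrate supplied the signal. Compounds had first sat with 10 nM FEN1 reagent for 15 min at room temperature. Values come from Hill-equation concentration-response fits.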

[4] = target: Methanococcus maripaludis chaperonin (MmCpn) (UniProt Q6LX38); experiment: High-Throughput Screening for Modulators of Cytosolic Chaperonin Activity: MmCpn Primary Screen (AID 488978);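 also: 50 nM MmCpn enzyme hydrolysing 30 µM ATP at 37 °C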
Chain of Methanococcus maripaludis chaperonin (MmCpn) (Q6LX38 1-543): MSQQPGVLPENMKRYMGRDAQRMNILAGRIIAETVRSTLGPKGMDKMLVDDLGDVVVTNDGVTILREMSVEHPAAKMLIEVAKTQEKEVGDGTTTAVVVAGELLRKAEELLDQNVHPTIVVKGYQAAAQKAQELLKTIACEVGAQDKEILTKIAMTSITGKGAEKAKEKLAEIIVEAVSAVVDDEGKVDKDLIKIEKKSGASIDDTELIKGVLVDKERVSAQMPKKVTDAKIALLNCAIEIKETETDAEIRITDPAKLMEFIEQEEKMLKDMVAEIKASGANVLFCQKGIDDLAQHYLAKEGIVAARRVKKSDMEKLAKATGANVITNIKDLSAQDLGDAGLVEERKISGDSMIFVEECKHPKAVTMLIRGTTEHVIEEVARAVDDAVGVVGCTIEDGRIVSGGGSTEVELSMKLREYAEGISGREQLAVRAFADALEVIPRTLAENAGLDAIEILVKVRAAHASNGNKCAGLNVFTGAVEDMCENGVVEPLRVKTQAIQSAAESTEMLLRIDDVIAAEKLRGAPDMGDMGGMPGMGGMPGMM
Procedure, shortened: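 ATPase activity of 50 nM MmCpn was assayed with 30 uM ATP, 10 minutes at 37C, after a 5 min compound preincubation at room temperature. ADP production was read as HTRF emission at 590 and 665 nm.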

[5] = target: D(1A) dopamine receptor (Homo sapiens) (UniProt P21728); experiment: HTS Assay for Allosteric Agonists of the Human D1 Dopamine Receptor: Primary Screen for Agonists (AID 488981)
Chain of D(1A) dopamine receptor (Homo sapiens) (P21728 whole entry, looked up): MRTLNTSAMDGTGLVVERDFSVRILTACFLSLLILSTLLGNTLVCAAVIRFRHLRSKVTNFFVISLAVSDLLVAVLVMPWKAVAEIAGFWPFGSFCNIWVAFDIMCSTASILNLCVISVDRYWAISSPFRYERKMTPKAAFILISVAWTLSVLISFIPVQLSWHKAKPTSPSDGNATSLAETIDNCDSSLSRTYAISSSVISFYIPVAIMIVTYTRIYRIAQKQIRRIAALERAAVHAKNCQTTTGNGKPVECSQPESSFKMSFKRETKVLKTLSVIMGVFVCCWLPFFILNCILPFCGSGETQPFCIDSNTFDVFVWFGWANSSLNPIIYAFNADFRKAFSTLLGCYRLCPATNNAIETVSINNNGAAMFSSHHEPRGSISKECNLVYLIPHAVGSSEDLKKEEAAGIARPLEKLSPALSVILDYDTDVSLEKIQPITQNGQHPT
Procedure, shortened: (§1)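 Calcium flux in an inducible, force-coupled HEK293 Trex D1 line (overnight at 30 C): agonist mode is the 180 s kinetic read after compound; potentiator mode is the following 180 s read after dopamine at EC20.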

[6] = target: D(1A) dopamine receptor (Homo sapiens) (UniProt P21728); experiment: HTS Assay for Allosteric Agonists of the Human D1 Dopamine Receptor: Primary Screen for Potentiators (AID 488982)
Procedure, shortened: as §1

[7] = target: D(1A) dopamine receptor (Homo sapiens) (UniProt P21728); experiment: HTS Assay for Allosteric Agonists of the Human D1 Dopamine Receptor: Primary Screen for Antagonists (AID 488983);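 also: calcium flux response to an EC80 dopamine challenge measured with no-wash dye; nearly all actives have a fitted effect of over 65% in size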; also: potency is read from the fitted curve at half-maximal effect
Procedure, shortened: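 Tetracycline-induced HEK293 T-REx cells expressing force-coupled D1 were plated overnight at 30 C, dye-loaded for calcium, and read kinetically. Compounds were pinned in, then an EC80 dopamine challenge followed after 180 s to reveal antagonism.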

[8] = Validation screen for small molecules that induce genotoxicity in human embryonic kidney (HEK293T) cells expressing luciferase-tagged ELG1 (AID 493106)
Procedure, shortened: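 HEK293T cells expressing luciferase-tagged ELG1 were exposed to compound or DMSO vehicle for 16 hr at 37 °C, 5% CO2. Genotoxic stress raises ELG1 levels, so increased luciferase signal after ONE-Glo addition and 30 min at room temperature marks hits.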

[9] = Nrf2 qHTS screen for inhibitors: Validation (AID 493153; active = well fitted inhibition curve with a large enough effect in the main read-out, with a control signal flat, not every such curve was filed as active); details: Potency: luciferase luminescence; viability change: measured here: cytotoxicity max response
Procedure, shortened: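 A549 cells carrying an ARE-driven firefly luciferase reporter, in 5% FBS OPTI-MEM, were treated with compounds in concentration-response for 18-24 h at 37°C. Viability was read by CellTiter-Fluor fluorescence, then Nrf2 activity by luciferase luminescence.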

[10] = qHTS for Inhibitors of Cell Surface uPA Generation: Validation Assay (AID 493164);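 also: RAW 264.7 macrophage cells exposed to compound for 18 h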
Procedure, shortened: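 RAW 264.7, 4000 cells/well, o/n plating; cpd 7-pt 1:5 dilution 2.45 nM–38.3 uM final; 18 h, 37 C/5% CO2; ATP-Lite, 5 s luminescence exposure.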

[11] = target: M-phase phosphoprotein 8 (Homo sapiens) (UniProt Q99549); experiment: qHTS Validation Assay for Inhibitors for MPP8 Chromodomain Interactions with Methylated Histone Tails (AID 488949); also: nearly all actives have a fitted effect of over 55% in size; also: potency is read from the fitted curve at half-maximal effect
Chain of M-phase phosphoprotein 8 (Homo sapiens) (Q99549 whole entry, looked up): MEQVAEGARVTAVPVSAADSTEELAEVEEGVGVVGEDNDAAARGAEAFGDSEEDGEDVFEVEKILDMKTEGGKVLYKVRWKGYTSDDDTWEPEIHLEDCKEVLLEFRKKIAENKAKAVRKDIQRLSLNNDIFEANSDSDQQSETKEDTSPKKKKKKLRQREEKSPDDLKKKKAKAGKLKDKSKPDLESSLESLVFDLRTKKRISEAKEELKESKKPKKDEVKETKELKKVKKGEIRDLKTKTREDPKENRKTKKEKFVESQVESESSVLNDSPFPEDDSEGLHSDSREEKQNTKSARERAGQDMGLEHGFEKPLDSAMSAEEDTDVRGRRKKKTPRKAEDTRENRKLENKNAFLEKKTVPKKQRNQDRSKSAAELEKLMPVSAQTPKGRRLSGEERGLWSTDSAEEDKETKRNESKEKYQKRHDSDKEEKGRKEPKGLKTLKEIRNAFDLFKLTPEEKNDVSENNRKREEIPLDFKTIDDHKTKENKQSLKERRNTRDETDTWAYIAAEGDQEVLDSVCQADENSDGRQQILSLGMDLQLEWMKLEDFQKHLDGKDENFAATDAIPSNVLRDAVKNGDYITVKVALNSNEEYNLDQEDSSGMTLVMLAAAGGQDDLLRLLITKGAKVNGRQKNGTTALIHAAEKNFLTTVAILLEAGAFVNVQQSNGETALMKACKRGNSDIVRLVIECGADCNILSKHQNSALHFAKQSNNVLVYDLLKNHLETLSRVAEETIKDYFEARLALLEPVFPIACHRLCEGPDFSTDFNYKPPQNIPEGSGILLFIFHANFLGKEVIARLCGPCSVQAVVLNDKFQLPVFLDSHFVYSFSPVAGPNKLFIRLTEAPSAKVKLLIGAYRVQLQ
Procedure, shortened: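 AlphaScreen proximity signal from streptavidin donor and Ni-chelate acceptor beads (10 ug/mL each) reported binding of MPP8 to trimethyl-K9 H3(1-18) peptide, both at 50 nM. The complex formed 30 min before a 30 min compound exposure at room temperature, in PBS pH 7.4.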

[12] = target: Transient receptor potential cation channel subfamily V member 1 (Homo sapiens) (UniProt Q8NER1); experiment: HTS Assay for Compounds that Act as Enhancers of the Vanilloid Receptor 1 (AID 488979)
Procedure, shortened: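 Calcium influx kinetics via Fluo-8 (480/520 nm) in TRPV1-expressing cells, 2000/well cultured overnight at 35.5C. Compound-alone read 3 min (agonist phase), followed by EC20 capsaicin challenge for 2 min (enhancer phase).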

[13] = target: Thyrotropin receptor (Homo sapiens) (UniProt P16473); experiment: qHTS Assay for Antagonists of the Thyroid Stimulating Hormone Receptor (AID 488980); also: series mostly up to about 58 µM
Procedure, shortened: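 Inhibition of cAMP raised by EC80 TSH (4 nM final) was read by HTRF, with lysate cAMP competing against cAMP-d2 for cryptate antibody after 30 min at room temperature. The cells were transfected HEK293 held in phosphodiesterase inhibitor RO 20-1724 at 70 uM.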

[14] = target: ATPase family AAA domain-containing protein 5 (Homo sapiens) (UniProt Q96QE3); experiment: Validation screen for small molecules that inhibit ELG1-dependent DNA repair in human embryonic kidney (HEK293T) cells expressing luciferase-tagged ELG1 (AID 493107); also: nearly all actives have a fitted effect of over 70% in size; also: potency is read from the fitted curve at half-maximal effect
Chain of ATPase family AAA domain-containing protein 5 (Homo sapiens) (Q96QE3 whole entry, looked up, the tested form may be a part): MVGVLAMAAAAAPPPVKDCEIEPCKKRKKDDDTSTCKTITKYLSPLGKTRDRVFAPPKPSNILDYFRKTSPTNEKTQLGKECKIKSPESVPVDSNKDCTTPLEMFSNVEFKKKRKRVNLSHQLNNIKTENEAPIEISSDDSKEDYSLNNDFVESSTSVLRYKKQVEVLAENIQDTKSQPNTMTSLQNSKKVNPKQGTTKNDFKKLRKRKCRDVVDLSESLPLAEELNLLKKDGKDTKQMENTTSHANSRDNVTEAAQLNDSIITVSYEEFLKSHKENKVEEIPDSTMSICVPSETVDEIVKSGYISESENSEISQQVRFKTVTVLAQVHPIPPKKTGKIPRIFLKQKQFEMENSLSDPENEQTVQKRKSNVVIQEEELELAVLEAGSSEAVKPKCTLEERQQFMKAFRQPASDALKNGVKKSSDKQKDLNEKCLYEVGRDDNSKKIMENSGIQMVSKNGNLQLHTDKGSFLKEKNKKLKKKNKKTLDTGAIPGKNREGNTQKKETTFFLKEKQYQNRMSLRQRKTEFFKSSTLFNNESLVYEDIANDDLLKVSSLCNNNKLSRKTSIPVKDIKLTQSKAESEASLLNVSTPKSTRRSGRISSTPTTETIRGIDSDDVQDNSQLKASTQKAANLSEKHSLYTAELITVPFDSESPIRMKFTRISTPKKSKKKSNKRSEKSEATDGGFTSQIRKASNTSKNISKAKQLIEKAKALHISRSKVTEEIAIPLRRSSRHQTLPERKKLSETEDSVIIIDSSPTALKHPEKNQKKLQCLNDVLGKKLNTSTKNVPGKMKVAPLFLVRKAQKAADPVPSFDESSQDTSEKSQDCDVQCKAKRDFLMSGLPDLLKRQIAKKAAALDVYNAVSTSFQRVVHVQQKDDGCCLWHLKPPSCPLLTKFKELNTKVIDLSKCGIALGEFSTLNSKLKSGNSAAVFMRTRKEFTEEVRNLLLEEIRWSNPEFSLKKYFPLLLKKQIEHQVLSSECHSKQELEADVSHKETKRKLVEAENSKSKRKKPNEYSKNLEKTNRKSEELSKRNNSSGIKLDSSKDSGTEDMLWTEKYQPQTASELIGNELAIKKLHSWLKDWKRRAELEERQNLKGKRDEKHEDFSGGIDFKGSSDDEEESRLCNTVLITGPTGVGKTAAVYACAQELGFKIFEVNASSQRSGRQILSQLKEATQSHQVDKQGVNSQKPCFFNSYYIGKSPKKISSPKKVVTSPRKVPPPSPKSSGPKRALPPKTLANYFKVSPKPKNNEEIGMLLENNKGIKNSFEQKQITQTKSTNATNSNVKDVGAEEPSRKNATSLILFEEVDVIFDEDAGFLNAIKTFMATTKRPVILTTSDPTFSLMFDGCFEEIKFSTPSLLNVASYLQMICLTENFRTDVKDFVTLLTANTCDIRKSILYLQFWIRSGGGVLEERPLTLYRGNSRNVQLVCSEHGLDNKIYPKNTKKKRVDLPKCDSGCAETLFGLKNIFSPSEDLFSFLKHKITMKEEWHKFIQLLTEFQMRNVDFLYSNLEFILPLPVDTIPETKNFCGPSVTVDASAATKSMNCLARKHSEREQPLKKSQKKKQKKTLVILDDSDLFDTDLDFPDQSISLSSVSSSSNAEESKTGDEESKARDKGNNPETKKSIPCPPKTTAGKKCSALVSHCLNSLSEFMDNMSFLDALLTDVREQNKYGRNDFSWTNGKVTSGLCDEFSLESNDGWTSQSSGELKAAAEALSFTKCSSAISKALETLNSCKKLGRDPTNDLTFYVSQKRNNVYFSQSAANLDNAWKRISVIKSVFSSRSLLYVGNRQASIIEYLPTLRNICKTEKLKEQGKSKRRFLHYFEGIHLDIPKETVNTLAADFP
Procedure, shortened: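 HEK293T cells expressing luciferase-tagged ELG1 were co-treated with 5-fluorouridine and compound or DMSO for 16 hr at 37 °C, 5% CO2. Luciferase activity was then read with ONE-Glo after 30 min at room temperature; suppressed signal indicates blocked ELG1 function.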

[15] = target: ATP-dependent 6-phosphofructokinase (Trypanosoma brucei brucei) (UniProt O15648); experiment: qHTS Assay to Find Inhibitors of T. brucei phosphofructokinase: hit validation (AID 492961); also: potency is read from the fitted curve at half-maximal effect
Chain of ATP-dependent 6-phosphofructokinase (Trypanosoma brucei brucei) (O15648 whole entry, looked up): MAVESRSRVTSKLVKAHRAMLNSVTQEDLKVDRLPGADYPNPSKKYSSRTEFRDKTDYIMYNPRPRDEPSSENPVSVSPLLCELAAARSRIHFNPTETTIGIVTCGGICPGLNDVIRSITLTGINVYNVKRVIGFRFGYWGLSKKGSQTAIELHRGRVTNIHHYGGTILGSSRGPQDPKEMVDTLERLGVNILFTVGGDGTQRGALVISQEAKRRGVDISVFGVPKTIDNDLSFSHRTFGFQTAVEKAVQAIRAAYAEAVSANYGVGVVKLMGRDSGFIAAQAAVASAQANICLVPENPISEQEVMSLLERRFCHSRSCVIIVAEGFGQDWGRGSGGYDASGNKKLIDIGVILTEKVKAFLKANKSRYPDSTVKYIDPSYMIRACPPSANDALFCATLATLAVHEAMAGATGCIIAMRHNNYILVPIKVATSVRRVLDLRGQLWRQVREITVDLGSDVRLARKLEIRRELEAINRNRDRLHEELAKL
Procedure, shortened: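 Measures ADP output of PFK (1.25 nM) at 0.1 mM ATP, 0.5 mM F6P, pH 8.0 TEA buffer with 5 mM MgCl2. No-enzyme wells define full inhibition; uninhibited enzyme wells define zero.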

[16] = target: Chromobox protein homolog 1 (Homo sapiens) (UniProt P83916); experiment: qHTS Validation Assay for Inhibitors of HP1-beta Chromodomain Interactions with Methylated Histone Tails (AID 488953); also: nearly all actives have a fitted effect of over 50% in size; also: potency is read from the fitted curve at half-maximal effect
Chain of Chromobox protein homolog 1 (Homo sapiens) (P83916 whole entry, looked up): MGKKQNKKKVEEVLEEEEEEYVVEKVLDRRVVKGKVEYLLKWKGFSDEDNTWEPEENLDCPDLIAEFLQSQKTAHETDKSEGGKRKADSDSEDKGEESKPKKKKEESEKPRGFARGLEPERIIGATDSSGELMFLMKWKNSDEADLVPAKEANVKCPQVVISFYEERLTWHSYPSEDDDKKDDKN
Procedure, shortened: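 HP1-beta (50 nM) was preincubated 30 min at room temperature with biotinylated H3(1-18)K9me3 peptide (50 nM) in PBS pH 7.4, 0.01% Tween-20, then with compounds 30 min. AlphaScreen signal was read after streptavidin donor/nickel chelate acceptor beads (10 ug/mL final).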

[17] = target: Tyrosyl-DNA phosphodiesterase 1 (Homo sapiens) (UniProt Q9NUW8); experiment: Confirmation Assay for Inhibitors of Tyrosyl-DNA Phosphodiesterase (TDP1) (AID 489007); details: recombinant human TDP1 enzymatic activity, dose-response; also: potency is read from the fitted curve at half-maximal effect; nearly all actives have a fitted effect of over 40% in size
Procedure, shortened: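 Recombinant E. coli-expressed Tdp1 (1 nM final) was preincubated with compounds 15 min at room temperature, then reacted 5 min with 15 nM 5'-biotin/3'-phosphotyrosine-FITC DNA substrate; cleavage read as loss of AlphaScreen signal (10 ug/ml beads, 10 min).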

COc1ccc2c(c1O)-c1cccc3c1[C@@H](C2)N(C)CC3
inactive: outcome [1] | Potency [2] | Potency [3] | outcome [4] | Potency [5] | Potency [6] | Potency [8] | Potency [9] | outcome [10]
active: Potency [7] 10 µM
-4.97%: viability change [9]

CCCN(CCC)[C@@H]1CCc2cccc(O)c2C1
-3.45%: viability change [9]
inactive: outcome [1] | Potency [2] | Potency [3] | Potency [11] | outcome [4] | outcome [12] | outcome [13] | Potency [5] | Potency [6] | Potency [7] | Potency [8] | Potency [14] | Potency [9]

COC([CH2][Hg])CNC(=O)c1ccccc1OCC(=O)O (configuration not stated)
active: Potency [15] 7.08 µM

CCCN1CCC[C@@H](c2cccc(O)c2)C1
-15.6%: viability change [9]
inactive: Potency [2] | Potency [11] | Potency [16] | outcome [4] | Potency [5] | Potency [6] | Potency [8] | Potency [14] | Potency [9] | outcome [10]
active: Potency [7] 11.2 µM

COc1ccc2c(c1OC)C(=O)OC2C1c2cc3c(cc2CCN1C)OCO3 (configuration not stated)
inactive: outcome [12]

C[C@H](N)Cc1cccc(C(F)(F)F)c1
-8.9%: viability change [9]
inactive: outcome [1] | Potency [2] | Potency [3] | Potency [11] | outcome [4] | Potency [5] | Potency [6] | Potency [7] | Potency [8] | Potency [14] | Potency [9] | outcome [10]

N#CCCN
-4.25%: viability change [9]
inactive: outcome [1] | Potency [2] | Potency [3] | Potency [11] | Potency [16] | outcome [4] | Potency [5] | Potency [6] | Potency [7] | Potency [8] | Potency [9] | outcome [10]

O=[N+]([O-])/C=C/c1ccc2c(c1)OCO2
inactive: Potency [3] | Potency [11] | outcome [4] | Potency [5] | Potency [6] | Potency [8] | outcome [10]
active: Potency [2] 7.52 µM | Potency [16] 14.1 µM | Potency [14] 20.6 µM

[O]=[Cr](=[O])([OH])[O][Cr](=[O])(=[O])[OH]
active: Potency [17] 4.47 µM

CCN1C[C@@]2(COC)C3[C@@H](OC)C4[C@@H]1C3([C@@H]1C[C@]3(O)[C@H](OC(=O)c5ccccc5)[C@@H]1[C@]4(OC(C)=O)[C@@H](O)[C@@H]3OC)[C@H](OC)C[C@H]2O
0.88%: viability change [9]
inactive: outcome [1] | Potency [2] | Potency [3] | Potency [11] | Potency [16] | outcome [4] | Potency [5] | Potency [7] | Potency [8] | Potency [14] | Potency [9] | outcome [10]

O=C(OCCN1CCCCC1)C(O)(c1ccccc1)c1ccccc1
inactive: Potency [15]

O=[N+]([O-])c1ccccc1
inactive: Potency [15]

O=C1CN=C(c2ccccc2)c2cc(Cl)ccc2N1CC1CC1
inactive: Potency [15]

CCCCCl
inactive: Potency [15]

O=C/C=C/c1ccccc1
inactive: Potency [15]

Clc1ccc(Cl)cc1
inactive: Potency [15]

CC(C)[C@@]1(NC(=O)[C@@H]2C[C@@H]3c4cccc5[nH]cc(c45)C[C@H]3N(C)C2)O[C@@]2(O)[C@@H]3CCCN3C(=O)[C@H](Cc3ccccc3)N2C1=O
inactive: outcome [1] | Potency [3] | Potency [11] | outcome [4] | Potency [5] | Potency [6] | Potency [8] | Potency [9]
10.7%: viability change [9]
active: Potency [7] 5.62 µM

CCCN1CCc2cc(O)cc3c2[C@H]1Cc1ccc(O)c(O)c1-3
inactive: outcome [1] | outcome [4] | Potency [5] | Potency [8] | Potency [14] | Potency [9] | outcome [10]
active: Potency [11] 11.9 µM | Potency [16] 1.34 µM | Potency [7] 0.631 µM
-6.67%: viability change [9]

CCCC(=O)OC(C(Cl)(Cl)Cl)P(=O)(OC)OC (configuration not stated)
inactive: Potency [15]

CC(N)Cc1ccc(O)cc1 (configuration not stated)
inactive: Potency [15]

CN1c2ccccc2C(NCCCCCCC(=O)O)c2ccc(Cl)cc2S1(=O)=O (configuration not stated)
inactive: Potency [15]

CCC1(c2ccccc2)C(=O)NC(=O)N(C)C1=O (configuration not stated)
inactive: Potency [15]

CNC1(c2ccccc2Cl)CCCCC1=O (configuration not stated)
inactive: Potency [15]

O=C(NC(=O)c1c(F)cccc1F)Nc1ccc(Cl)c(Oc2ncc(C(F)(F)F)cc2Cl)c1
inactive: Potency [15]
